Assay [1] concerns the target T1, Aspartate--tRNA(Asp/Asn) ligase (Mycobacterium tuberculosis (strain ATCC 25618 / H37Rv)) (UniProt P9WFW3). Further: in the data most compounds retested in dose-response had high values.
T1 sequence (whole entry): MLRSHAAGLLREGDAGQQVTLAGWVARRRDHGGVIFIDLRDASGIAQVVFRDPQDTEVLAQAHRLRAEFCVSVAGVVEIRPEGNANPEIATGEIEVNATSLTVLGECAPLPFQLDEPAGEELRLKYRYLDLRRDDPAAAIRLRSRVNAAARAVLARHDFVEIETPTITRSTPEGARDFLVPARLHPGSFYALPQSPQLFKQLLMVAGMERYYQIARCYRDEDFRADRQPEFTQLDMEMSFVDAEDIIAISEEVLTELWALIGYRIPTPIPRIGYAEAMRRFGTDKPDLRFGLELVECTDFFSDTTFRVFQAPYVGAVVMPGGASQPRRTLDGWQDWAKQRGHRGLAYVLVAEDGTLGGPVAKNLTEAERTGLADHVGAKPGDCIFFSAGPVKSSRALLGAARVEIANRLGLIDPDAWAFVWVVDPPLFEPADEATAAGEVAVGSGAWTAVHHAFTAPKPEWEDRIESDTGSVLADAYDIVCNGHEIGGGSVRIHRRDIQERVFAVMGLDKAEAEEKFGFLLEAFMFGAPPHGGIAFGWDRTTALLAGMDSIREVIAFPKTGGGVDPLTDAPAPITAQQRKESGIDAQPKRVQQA
Briefly: Assay for Asp RNA synthetase-1 from Mycobacterium tuberculosis. The following applies: 30 µM. Further details: scale not given: direction of the effect not stated beside the values. It counts as functional.

In assay [2] the target is Shiga toxin 2 (Escherichia coli O157:H7) (UniProt P09385+P09386). Briefly: E. coli 0.157:H7 Shiga Toxin SOP - stx2 screening assay. It counts as functional. Further details: scale not given: direction of the effect not stated beside the values. The following applies: 30 µM.

Consider `COc1ncccc1NC(=O)C1CCS(=O)(=O)C1` (stereo not drawn), for which the Percent Effect in assay [1] was -3.61%; in assay [2], -37.8%.

Turning to `CC(C)S(=O)(=O)N1CCC(c2cc3n(n2)[C@@H](C(F)(F)F)C[C@@H](C)N3)C1` (stereo partly drawn), the Percent Effect was -2.54% in assay [1] and -27.2% in assay [2].

For the molecule `Cc1cc(C)c(CNC(=O)N2CCN(c3cnccn3)CC2)c(=O)[nH]1`, the Percent Effect is -0.167% in assay [1] and 9.86% in assay [2].

On to `CN(C)Cc1ccc(C2CCCCN2C(=O)c2cc(C3CC3)n[nH]2)cc1` (stereo not drawn), for which the Percent Effect is -1.82% in assay [1] and 2.95% in assay [2].

For the molecule `CCC(=O)N1CCC(c2nnc(Cn3cncn3)n2C2CC2)CC1`, the figures for the Percent Effect in assay [1] and in assay [2] were -3.04% and -2.15%, respectively.

Regarding `O=C(O)[C@@H]1CN(C(=O)c2cc(C3CC3)n[nH]2)C[C@H]1c1cccc(F)c1`, the Percent Effect in assay [1] was -3.42%; in assay [2] it was -8.72%.

As for `Cc1nc(Nc2nccs2)cc(C2CCCN2C2CCOCC2)n1` (stereo not drawn), the Percent Effect in assay [1] is -3.08%; in assay [2] it was 3.58%.

In the case of `COc1cccc(C2CC(=O)Nc3nc(N)sc32)c1OC` (stereo not drawn), the Percent Effect in assay [1] was 65.3%; in assay [2], -20%.

`CC(CNC(=O)Nc1cn[nH]c1)N1CCOCC1` (stereo not drawn): the Percent Effect in assay [1] was determined as 1.82%; in assay [2], 26.9%.

In the case of `Cc1ccc(OCCC(=O)N2CCN(c3cnccn3)CC2)cc1C`, the Percent Effect was -0.856% in assay [1] and -12.8% in assay [2].

As for `COc1ccc(C(C)NC(=O)Cn2ccc(=O)n(C)c2=O)cc1OC` (stereo not drawn), the Percent Effect was 2.15% in assay [1] and -8.59% in assay [2].

Turning to `Cc1ccsc1[C@@H]1CCN(C(=O)c2cc3ccccc3[nH]2)C[C@H]1O`, the Percent Effect in assay [1] was -0.724%; in assay [2] it was -11.7%.

For `Cc1cccn2cc(CC(=O)N3CCCC(n4cncn4)C3)nc12` (stereo not drawn), the Percent Effect in assay [1] is 1.06%; in assay [2] it was -13.1%.

As for `Cc1ccc(C2CSCCN2C(=O)c2ccsc2)o1` (stereo not drawn), the Percent Effect in assay [1] was 3.37%; in assay [2] it was 16.4%.

With `CC(C)(C)CC(=O)N1CC[C@@H]2[C@H](CC1)N(S(C)(=O)=O)CCS2(=O)=O`, the results for the Percent Effect in assay [1] and in assay [2] were -2.83% and -21.6%, respectively.

As to `CCOc1ncccc1NC(=O)c1cc(C)c(C)s1`, the Percent Effect was -2.03% in assay [1] and 3.75% in assay [2].

As to `CC(=O)N1CCCC1c1nccnc1Nc1cccc(C)n1` (stereo not drawn), the Percent Effect is 1.07% in assay [1] and -5.74% in assay [2].

`COCCNC(=O)CN1CCN(c2nc(C)cs2)C(C)C1` (stereo not drawn): the Percent Effect in assay [1] was -0.728%; in assay [2] it was -15.9%.

As for `CCc1nc(CN(C)C2CCN(CCS(C)(=O)=O)C2)no1` (stereo not drawn), the Percent Effect in assay [1] was 3.04%; in assay [2] it was -32.8%.

`CC(=O)NCC(=O)N1Cc2nccn2CC(Cn2cccn2)C1` (stereo not drawn): the figures for the Percent Effect in assay [1] and in assay [2] were -1.48% and 0.581%, respectively.

As to `CC(C)C(=O)N1CCC2(CCCN(CCOc3ccccc3)C2)C1` (stereo not drawn), the Percent Effect worked out at 2.32% in assay [1] and 10.8% in assay [2].

Regarding `CC1CCN(Cn2nc(-c3ccc(F)cc3)oc2=O)CC1`, the Percent Effect was -0.789% in assay [1] and -14.8% in assay [2].

Regarding `CCOC(=O)N1CCN(c2nc(NC)c3ccccc3n2)CC1`, the Percent Effect is -2.29% in assay [1] and -9.78% in assay [2].

For `Fc1cnc(N2CCn3cc(CNc4ccccn4)nc3C2)nc1`, the Percent Effect was 1.02% in assay [1] and -67.4% in assay [2].

Regarding `CCn1ncc2c1CCCC2NCc1cccc2c1OCCO2` (stereo not drawn), the Percent Effect in assay [1] was -2.02%; in assay [2], -6.1%.

As to `C1CCCN(c2nc(C3CC3)ns2)CC1`, the Percent Effect was -2.7% in assay [1] and -28.7% in assay [2].

For `O=C1CC(c2cccc(O)c2)c2sc(C(=O)O)c(-c3ccccc3)c2N1` (stereo not drawn), the Percent Effect is -3.78% in assay [1] and -24.7% in assay [2].

With `Cc1csc(Nc2nccnc2C2CCCN2C(=O)C(C)C)n1` (stereo not drawn), the Percent Effect is 7.04% in assay [1] and 13.1% in assay [2].

As for `Cc1nc(CN2CCN(C(=O)c3ccn(C)c(=O)c3)CC2)cs1`, the Percent Effect in assay [1] was 4.03%; in assay [2], -43.8%.

Regarding `CCn1c(CN(C)C)nnc1C1CCN(Cc2ccccc2)CC1`, the Percent Effect was -0.862% in assay [1] and -23.5% in assay [2].

Consider `O=C(NCC1CC1)[C@H]1C[C@H]2OCC[C@H]2N(Cc2ccoc2)C1`, for which the Percent Effect in assay [1] was 2.61%; in assay [2], -11.8%.

Regarding `Cc1[nH]ccc1C(=O)Nc1cccc(CN2CCC(CO)CC2)c1`, the results for the Percent Effect in assay [1] and in assay [2] were -1.71% and -43.9%, respectively.

Regarding `Cc1nc(C)n(CC2CN(CC(=O)Nc3nccs3)CCO2)n1` (stereo not drawn), the Percent Effect in assay [1] was -3.2%; in assay [2] it was 0.609%.

For `Cc1ccc(CNC(C)c2ccc3[nH]c(=O)[nH]c3c2)s1` (stereo not drawn), the figures for the Percent Effect in assay [1] and in assay [2] were 1.6% and -1.3%, respectively.

Regarding `CN(C)[C@@H]1CCN(c2ncccn2)[C@H]1Cc1ccccc1`, the results for the Percent Effect in assay [1] and in assay [2] were -0.0594% and -1.36%, respectively.

Turning to `O=C(CS(=O)(=O)CC1CCCCC1)NC1CCCCNC1=O` (stereo not drawn), the Percent Effect is -4.37% in assay [1] and -23% in assay [2].

With `COc1ccnc(N2CCN(C(=O)CCc3nccs3)CC2)n1`, the figures for the Percent Effect in assay [1] and in assay [2] were -1.19% and -2.92%, respectively.

With `Cn1ccnc1CN1CCCC1c1noc(C2CC2)n1` (stereo not drawn), the Percent Effect in assay [1] was -0.426%; in assay [2] it was -7.56%.

As to `CN(C)CC1CN(Cc2coc(-c3ccccc3Cl)n2)CCO1` (stereo not drawn), the results for the Percent Effect in assay [1] and in assay [2] were -5.66% and -26.4%, respectively.

Regarding `CCN(CC)C(=O)c1cc(C2CCCN2C)ccn1` (stereo not drawn), the Percent Effect was found to be 4.39% in assay [1] and 1.51% in assay [2].

For `Cc1nccnc1CN1CCC2(CCCN(C3CCOCC3)C2=O)C1` (stereo not drawn), the Percent Effect in assay [1] was 2.6%; in assay [2] it was -28.8%.

With `Cc1cccc(CN2CCc3c(nc(N4CCC(C)CC4)[nH]c3=O)C2)n1`, the Percent Effect was -2.78% in assay [1] and 10.7% in assay [2].

Take `CC(C)COCc1cncc2c1CCN(Cc1cnn(C)c1)C2`: the Percent Effect in assay [1] is -0.981%; in assay [2], -36.8%.

For `COc1c(C2CCCN2C(=O)c2ccc(Cl)o2)c(C)nn1C` (stereo not drawn), the results for the Percent Effect in assay [1] and in assay [2] were -4.35% and 9.5%, respectively.

As to `CCC(C)(NCC(=O)N(c1ccccc1)C(C)C)c1nc(C)cs1` (stereo not drawn), the Percent Effect in assay [1] is 1.2%; in assay [2] it was -25.8%.

With `Cc1cccc(-c2nc(C)nn2CC(=O)NC2CCCC2)c1`, the Percent Effect in assay [1] was -5.28%; in assay [2], -29.1%.

In the case of `COc1cc(CN(C)C(=O)Cc2c(C)nn(C)c2C)ccc1OC(F)F`, the Percent Effect in assay [1] was -2.09%; in assay [2], -4.8%.

Turning to `CCOc1ccc(Cl)c(C(=O)N2CCN(C(=O)c3ccoc3C)CC2)n1`, the figures for the Percent Effect in assay [1] and in assay [2] were -4.19% and -1.17%, respectively.

With `Cn1cc(CN2CCCC23CCN(C(=O)c2cccn2C)CC3)cn1`, the Percent Effect was -4.47% in assay [1] and -10.8% in assay [2].

Regarding `COC(=O)COc1nc(CC(C)C)c2c(c1C#N)CCCC2`, the Percent Effect in assay [1] was -0.893%; in assay [2], -1.99%.

For the molecule `Cc1cnn(CC2CN(Cc3nnc(-c4occc4C)o3)CCO2)c1` (stereo not drawn), the Percent Effect in assay [1] was determined as 2.04%; in assay [2], 12.3%.

`Cc1nc(CN2CCCC(NCCc3ccccc3Cl)C2)no1` (stereo not drawn): the values for the Percent Effect in assay [1] and in assay [2] were -1.91% and 10.1%, respectively.

As to `CC1COCCN1C(=O)c1cccc(OCc2cscn2)c1` (stereo not drawn), the Percent Effect was -6.86% in assay [1] and 0.62% in assay [2].

As to `COc1ccc(CNC2CCCN(Cc3noc(C)n3)C2)cc1F` (stereo not drawn), the figures for the Percent Effect in assay [1] and in assay [2] were 1.37% and 6.55%, respectively.

In the case of `O=C(O)c1cc2c(nc1O)CC(c1cccc(Cl)c1)CC2=O` (stereo not drawn), the results for the Percent Effect in assay [1] and in assay [2] were 0.494% and -22.1%, respectively.

Regarding `CCN(CC)Cc1cn2c(n1)CN(C(=O)c1cc(C)on1)CC2`, the Percent Effect amounted to 3.22% in assay [1] and 2.01% in assay [2].

On to `Cc1nccc(C2CN(Cc3cc[nH]n3)CCO2)n1` (stereo not drawn), for which the Percent Effect in assay [1] is -1.53%; in assay [2], 2.02%.

Consider `COC(=O)CC(c1ccc(OC)c(OC)c1)c1oc(C)cc(=O)c1O` (stereo not drawn), for which the results for the Percent Effect in assay [1] and in assay [2] were -0.938% and -7.17%, respectively.

Turning to `Cn1cc(CNC2CCCN(Cc3noc(C4CC4)n3)C2)cn1` (stereo not drawn), the Percent Effect in assay [1] was -1.26%; in assay [2], 24.8%.

On to `COc1ccc(CC(=O)N2CCc3nnc(N(C)C)cc3C2)cc1F`, for which the figures for the Percent Effect in assay [1] and in assay [2] were 2.43% and -57.1%, respectively.

Turning to `CN1CCN(Cc2ccccc2CNC(=O)c2ccc(Br)cc2)CC1`, the Percent Effect in assay [1] was -0.466%; in assay [2] it was 0.652%.

For `Cn1cc(N2CCC3(CCN(S(=O)(=O)C4CC4)C3)C2=O)cn1` (stereo not drawn), the figures for the Percent Effect in assay [1] and in assay [2] were -3.64% and -21.1%, respectively.

`Cc1nc(C)c(C(=O)N2CCC(Nc3cccnc3)CC2)s1`: the Percent Effect in assay [1] is 16.8%; in assay [2], -45.8%.

Consider `O=c1cccnn1CC1CN(Cc2ccsc2)Cc2nccn2C1` (stereo not drawn), for which the Percent Effect in assay [1] was found to be 7.43%; in assay [2], 5.53%.

Regarding `CCOc1cc(C(=O)N2CCCC(n3cncn3)C2)ccc1C` (stereo not drawn), the results for the Percent Effect in assay [1] and in assay [2] were 1.17% and 17.5%, respectively.

Regarding `Cc1nnc(N2CCC(CNC(=O)OC(C)(C)C)CC2)c(C#N)c1C`, the values for the Percent Effect in assay [1] and in assay [2] were -0.115% and 34.8%, respectively.

Regarding `c1csc(CN2Cc3nccn3CC(Cn3cncn3)C2)n1` (stereo not drawn), the figures for the Percent Effect in assay [1] and in assay [2] were -2.48% and -4.98%, respectively.

For `Cc1cc(CN(C)C(=O)c2ccc(Cl)c(S(C)(=O)=O)c2)no1`, the values for the Percent Effect in assay [1] and in assay [2] were -2.25% and -3.87%, respectively.

As to `CC(C)Cc1cc(NC(=O)c2ccc[nH]2)n(C)n1`, the Percent Effect in assay [1] is -0.121%; in assay [2], 7.24%.
